Reference: PubChem BioAssay (Tox21)
Values without a mark were called inactive. Records with an inconclusive call do not appear. Where a call stands in place of a potency, no number is given. Calls of active or inactive are those of the source. Unless noted, the call rests on the fitted dose curve; in most records, active means well fitted curve in the direction sought with a large enough effect in the repeat runs; inconclusive means weak or mixed curves; inactive means no such curve, though single readings can be large; an effect the other way counts as inactive or inconclusive.

Assays:
[1] = qHTS assay to identify small molecule agonists of the sonic hedgehog signaling (Shh) pathway - cell viability counter screen (AID 1259366); further: nearly all actives have a fitted effect of over 50% in size; further: potency means the concentration at half of the fitted maximal effect
Method in brief: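 Stable Gli1-Luc NIH/3T3 clone, 2,000 cells/well. Compound exposure 24hr at 37C. Read-out: CellTiter-Fluor fluorescence.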

[2] = qHTS assay to identify small molecule antagonists of the sonic hedgehog signaling (Shh) pathway - cell viability counter screen (AID 1259367); further: nearly all actives have a fitted effect of over 55% in size; further: potency means the concentration at half of the fitted maximal effect
Method in brief: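 Viability was read by CellTiter-Fluor fluorescence in the same wells, reagent added 23 hr into compound treatment and incubated 1 hr at 37C. The 3T3 Gli1-Luc reporter cells (2,000/well) received conditioned medium after compound and ran 24 hr.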

[3] = qHTS assay to identify small molecule agonists of the sonic hedgehog signaling (Shh) pathway (AID 1259368; calls by dose curve;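 further: NIH/3T3-derived 3T3Gli1-Luc cells carrying a stable Gli1-driven firefly luciferase reporter; series mostly up to about 92 µM; nearly all actives have a fitted effect of over 15% in size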)
Method in brief: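 Following a 24 hr incubation with DMSO-dissolved compounds at 37 C, 5% CO2, Gli1-Luc NIH/3T3-derived cells received luciferase reagent for 30 min at room temperature prior to luminescence measurement.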

[4] = qHTS assay to identify small molecule antagonists of the sonic hedgehog signaling (Shh) pathway (AID 1259369; calls by dose curve; further: nearly all actives have a fitted effect of over 45% in size)
Method in brief: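 Read-out is luminescence from a firefly luciferase gene controlled by the Gli1 response element, in 3T3Gli1-Luc cells pre-incubated 4hr then exposed to compounds and conditioned medium for 24hr.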

[5] = target: Estrogen receptor beta (Homo sapiens) (UniProt Q92731); test: qHTS assay to identify small molecule agonists of the estrogen receptor beta (ER-beta) signaling pathway (AID 1259377; active means well fitted activation curve with a large enough effect in the signal ratio in the repeat runs, not every such curve was filed as active; the % refers to the signal ratio)
Method in brief: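 Measured by fluorescence intensity from a B/G FRET beta-lactamase substrate (2 h, room temperature) in ER-beta-UAS-bla HEK293T cells treated with DMSO-dissolved compounds for 16 hr at 37C and 5% CO2.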

[6] = target: Estrogen receptor beta (Homo sapiens) (UniProt Q92731); test: qHTS assay to identify small molecule antagonists of the estrogen receptor beta (ER-beta) signaling pathway (AID 1259378; active means well fitted inhibition curve with a large enough effect in the signal ratio in the repeat runs, not every such curve was filed as active; the % refers to the signal ratio)
Method in brief: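 Antagonist mode: compounds added to beta-lactamase reporter HEK293T ER-beta-UAS cells stimulated with E2 (1nM final), 16 hr at 37C. LiveBLAzer B/G FRET substrate, 2 hours room temperature, fluorescence read-out.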

[7] = qHTS assay to identify small molecule agonists of the androgen receptor (AR) signaling pathway in the presence of an antagonist - cell viability counter screen (AID 1259379); further: nearly all actives have a fitted effect of over 25% in size; further: potency means the concentration at half of the fitted maximal effect
Method in brief: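 Each compound was tested at 15 concentrations on MDA-kb2 cells in the presence of 3.0uM nilutamide. Viability was measured by CellTiter-Fluor fluorescence after a 16 hr incubation at 37C in a CO2-free atmosphere.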

[8] = qHTS assay to identify small molecule agonists of the estrogen receptor beta (ER-beta) signaling pathway - cell viability counter screen (AID 1259380); further: nearly all actives have a fitted effect of over 30% in size
Method in brief: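 Compounds dissolved in DMSO were pin-transferred onto ER-beta-UAS-bla HEK293T cells that had settled 6 hr, and exposure ran 16 hr at 37C. Following the reporter read, CellTiter-Glo luminescence after 30 min at room temperature indicated cytotoxicity.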

[9] = qHTS assay to identify small molecule antagonists of the estrogen receptor beta (ER-beta) signaling pathway - cell viability counter screen (AID 1259382);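 further: HEK293T cells carrying ER-beta-UAS-bla reporter stimulated with estradiol; series mostly up to about 92 µM; nearly all actives have a fitted effect of over 55% in size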
Method in brief: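 CellTiter-Glo ATP luminescence measured after the LiveBLAzer read in the same wells; ER-beta-UAS-bla HEK293T cells, 16 hr compound treatment with 1nM 17-beta-estradiol agonist at 37C, 5% CO2.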

[10] = target: Estrogen receptor (Homo sapiens) (UniProt P03372); test: qHTS assay to identify small molecule agonists of the estrogen receptor alpha (ER-alpha) signaling pathway in the presence of an antagonist (AID 1259383; calls by dose curve; further: top concentration of the series differs between compounds; nearly all actives have a fitted effect of over 15% in size)
Method in brief: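 Luminescent ERE-luciferase reporter, VM7Luc4E2 cells (endogenous ER-alpha); 10.0nM ICI-182,780 final; 15-point compound titration; 22hr at 37C; ONE-Glo, 30min RT.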

[11] = qHTS assay to identify small molecule agonists or antagonists of the thyroid stimulating hormone receptor (TSHR) signaling pathway - wild type cell line counter screen (AID 1259384; calls by dose curve)
Method in brief: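 Counter screen in untransfected Hek293: compounds (15-point titration, triplicate) plus phosphodiesterase inhibitor Ro20-1724 added after 18 h plating; 30 min RT. Intracellular cAMP via competitive d2/cryptate immunoassay, 1 h incubation.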

[12] = target: Thyrotropin receptor (Homo sapiens) (UniProt P16473); test: qHTS assay to identify small molecule antagonists of the thyroid stimulating hormone receptor (TSHR) signaling pathway (AID 1259385; calls by dose curve; further: nearly all actives have a fitted effect of over 20% in size)
Method in brief: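 Antagonist mode: compound-treated TSHR-expressing HEK293 cells were stimulated with 1.5 ng/mL TSH (final) in presence of Ro20-1724 for 30 min at RT. HTRF cAMP detection after 1 h; each compound tested at 15 concentrations, triplicate.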

[13] = target: Progesterone receptor (Homo sapiens) (UniProt P06401); test: qHTS assay to identify small molecule agonists of the progesterone receptor (PR) signaling pathway (AID 1346784; calls by dose curve; further: nearly all actives have a fitted effect of over 30% in size; further: potency means the concentration at half of the fitted maximal effect)
Method in brief: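 The screen uses PR-UAS-bla HEK 293T cells in charcoal-stripped serum (2%). Compounds are applied for 16 hr at 37C after a 6 hr pre-incubation, and reporter activity is detected with a FRET beta-lactamase substrate after 2 hr at room temperature.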

[14] = target: Progesterone receptor (Homo sapiens) (UniProt P06401); test: qHTS assay to identify small molecule antagonists of the progesterone receptor (PR) signaling pathway (AID 1346795; active means well fitted inhibition curve with a large enough effect in the signal ratio in the repeat runs, not every such curve was filed as active; the % refers to the signal ratio)
Method in brief: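 After 6 hr plating at 37C in 2% stripped-serum medium, PR-UAS-bla HEK293T cells got compounds, then 1 nM R5020. Sixteen hours later, LiveBLAzer substrate was applied for 2 hr at room temperature and fluorescence was recorded.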

[15] = qHTS assay to identify small molecule antagonists of the progesterone receptor (PR) signaling pathway - cell viability counter screen (AID 1346798); further: series mostly up to about 92 µM; nearly all actives have a fitted effect of over 50% in size
Method in brief: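 Viability was determined by ATP-based luminescence (CellTiter-Glo) in PR-UAS-bla HEK293T cells cultured in 2% charcoal-stripped serum and incubated 16 hr with compounds under R5020 stimulation.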

[16] = qHTS assay to identify small molecule agonists of the progesterone receptor (PR) signaling pathway - cell viability counter screen (AID 1346799; calls by dose curve; further: nearly all actives have a fitted effect of over 45% in size)
Method in brief: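 Viability was scored by ATP luminescence (CellTiter-Glo, 30 min, room temperature) in the same wells used for the reporter readout, after 16 hr compound exposure of PR-UAS-bla HEK293T cells.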

[17] = qHTS assay to identify small molecule antagonists of the TGF-beta/Smad signaling pathway - cell viability counter screen (AID 1346824); further: nearly all actives have a fitted effect of over 50% in size
Method in brief: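 Cytotoxicity counter-screen run in the same wells as the beta-lactamase Smad reporter read: CellTiter-Glo luminescence after 30 min at room temperature. HEK 293T SBE-bla cells had 5 hr compound exposure at 37 C with TGF-beta1 (0.25 ng/mL stock).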

[18] = qHTS assay to identify small molecule agonists of the TGF-beta/Smad signaling pathway - cell viability counter screen (AID 1346829); further: top concentration of the series differs between compounds; nearly all actives have a fitted effect of over 45% in size
Method in brief: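 In parallel with the Smad reporter read, viability of HEK 293T cells stably carrying SBE-bla is quantified by ATP luminescence following 5 hr compound treatment.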

[19] = qHTS assay to identify small molecule agonists of the estrogen receptor alpha (ER-alpha) signaling pathway in the presence of an antagonist - cell viability counter screen (AID 1259386);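 further: cells exposed to compounds for 22 h at 37 °C before the viability read; nearly all actives have a fitted effect of over 30% in size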; further: potency means the concentration at half of the fitted maximal effect
Method in brief: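 Using estrogen-depleted VM7Luc4E2 cells, the 15-concentration compound series was applied together with 10.0nM ICI-182,780 and incubated 22hr at 37C/5% CO2. Cell viability was then scored by CellTiter-Fluor.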

[20] = target: Androgen receptor (Homo sapiens) (UniProt P10275); test: qHTS assay to identify small molecule agonists of the androgen receptor (AR) signaling pathway in the presence of an antagonist (AID 1259381; calls by dose curve; further: nearly all actives have a fitted effect of over 15% in size)
Method in brief: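 Plated MDA-kb2 cells (3,000/well) were pre-incubated 5hr, given nilutamide (3.0uM final) or buffer, then dosed with compounds in DMSO at 15 concentrations. Luciferase activity was quantified by luminescence after 16hr at 37C.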

Chain of Estrogen receptor beta (Homo sapiens) (Q92731 whole entry, looked up): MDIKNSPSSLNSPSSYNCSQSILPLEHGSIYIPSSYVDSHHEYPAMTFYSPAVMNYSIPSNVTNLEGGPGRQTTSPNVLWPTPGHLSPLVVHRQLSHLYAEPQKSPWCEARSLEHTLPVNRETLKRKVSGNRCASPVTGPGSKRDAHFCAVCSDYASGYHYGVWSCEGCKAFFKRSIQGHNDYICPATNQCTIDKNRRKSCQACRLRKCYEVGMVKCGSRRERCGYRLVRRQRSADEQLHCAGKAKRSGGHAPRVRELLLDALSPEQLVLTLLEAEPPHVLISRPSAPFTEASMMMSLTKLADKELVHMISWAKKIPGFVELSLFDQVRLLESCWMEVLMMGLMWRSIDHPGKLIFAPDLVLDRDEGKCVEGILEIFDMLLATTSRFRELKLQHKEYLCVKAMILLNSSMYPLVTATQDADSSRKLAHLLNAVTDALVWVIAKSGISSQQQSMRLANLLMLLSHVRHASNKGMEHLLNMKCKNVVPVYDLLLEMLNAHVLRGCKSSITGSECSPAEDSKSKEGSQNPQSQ
Chain of Progesterone receptor (Homo sapiens) (P06401 whole entry, looked up): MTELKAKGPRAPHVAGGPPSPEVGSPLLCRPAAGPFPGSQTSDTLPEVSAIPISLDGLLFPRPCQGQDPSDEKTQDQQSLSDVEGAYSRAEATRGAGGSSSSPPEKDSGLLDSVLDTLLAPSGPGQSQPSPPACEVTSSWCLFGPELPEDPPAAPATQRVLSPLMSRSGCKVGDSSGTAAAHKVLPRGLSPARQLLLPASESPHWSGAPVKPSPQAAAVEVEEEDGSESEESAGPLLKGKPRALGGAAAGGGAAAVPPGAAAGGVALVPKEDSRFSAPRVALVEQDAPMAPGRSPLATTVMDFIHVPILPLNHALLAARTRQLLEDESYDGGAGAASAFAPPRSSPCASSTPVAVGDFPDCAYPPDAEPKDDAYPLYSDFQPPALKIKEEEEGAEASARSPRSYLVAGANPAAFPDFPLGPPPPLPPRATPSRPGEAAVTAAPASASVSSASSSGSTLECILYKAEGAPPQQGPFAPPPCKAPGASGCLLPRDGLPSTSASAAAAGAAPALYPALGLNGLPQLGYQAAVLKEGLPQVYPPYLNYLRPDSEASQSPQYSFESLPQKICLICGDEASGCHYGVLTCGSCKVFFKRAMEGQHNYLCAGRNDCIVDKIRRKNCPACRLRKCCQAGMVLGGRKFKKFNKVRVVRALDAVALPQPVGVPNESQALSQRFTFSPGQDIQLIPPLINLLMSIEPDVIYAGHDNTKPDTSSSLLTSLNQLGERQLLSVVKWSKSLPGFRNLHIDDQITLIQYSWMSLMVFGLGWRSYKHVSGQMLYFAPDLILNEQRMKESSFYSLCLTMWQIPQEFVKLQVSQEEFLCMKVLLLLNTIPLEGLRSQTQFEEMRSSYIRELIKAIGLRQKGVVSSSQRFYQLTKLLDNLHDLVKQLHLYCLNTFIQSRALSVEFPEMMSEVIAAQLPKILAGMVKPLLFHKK
Chain of Thyrotropin receptor (Homo sapiens) (P16473 whole entry, looked up): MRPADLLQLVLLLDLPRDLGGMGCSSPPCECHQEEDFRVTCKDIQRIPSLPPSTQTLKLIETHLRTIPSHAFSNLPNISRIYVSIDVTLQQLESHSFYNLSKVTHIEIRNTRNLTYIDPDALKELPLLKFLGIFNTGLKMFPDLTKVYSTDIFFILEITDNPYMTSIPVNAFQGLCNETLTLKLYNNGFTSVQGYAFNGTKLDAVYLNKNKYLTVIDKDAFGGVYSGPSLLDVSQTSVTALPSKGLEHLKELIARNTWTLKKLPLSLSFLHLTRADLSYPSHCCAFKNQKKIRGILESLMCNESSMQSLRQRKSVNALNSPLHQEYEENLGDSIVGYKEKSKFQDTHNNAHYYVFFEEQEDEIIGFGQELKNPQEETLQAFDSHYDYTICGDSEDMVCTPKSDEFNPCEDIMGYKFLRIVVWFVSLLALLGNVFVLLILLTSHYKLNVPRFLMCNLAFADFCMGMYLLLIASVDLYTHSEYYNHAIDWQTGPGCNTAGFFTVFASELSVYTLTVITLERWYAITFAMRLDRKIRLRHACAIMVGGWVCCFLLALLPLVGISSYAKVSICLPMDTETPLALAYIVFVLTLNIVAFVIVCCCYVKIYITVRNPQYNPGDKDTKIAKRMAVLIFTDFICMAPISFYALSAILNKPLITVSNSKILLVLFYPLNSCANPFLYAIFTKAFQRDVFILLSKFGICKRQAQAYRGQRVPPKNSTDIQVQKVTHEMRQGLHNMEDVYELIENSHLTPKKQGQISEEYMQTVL
Chain of Estrogen receptor (Homo sapiens) (P03372 whole entry, looked up): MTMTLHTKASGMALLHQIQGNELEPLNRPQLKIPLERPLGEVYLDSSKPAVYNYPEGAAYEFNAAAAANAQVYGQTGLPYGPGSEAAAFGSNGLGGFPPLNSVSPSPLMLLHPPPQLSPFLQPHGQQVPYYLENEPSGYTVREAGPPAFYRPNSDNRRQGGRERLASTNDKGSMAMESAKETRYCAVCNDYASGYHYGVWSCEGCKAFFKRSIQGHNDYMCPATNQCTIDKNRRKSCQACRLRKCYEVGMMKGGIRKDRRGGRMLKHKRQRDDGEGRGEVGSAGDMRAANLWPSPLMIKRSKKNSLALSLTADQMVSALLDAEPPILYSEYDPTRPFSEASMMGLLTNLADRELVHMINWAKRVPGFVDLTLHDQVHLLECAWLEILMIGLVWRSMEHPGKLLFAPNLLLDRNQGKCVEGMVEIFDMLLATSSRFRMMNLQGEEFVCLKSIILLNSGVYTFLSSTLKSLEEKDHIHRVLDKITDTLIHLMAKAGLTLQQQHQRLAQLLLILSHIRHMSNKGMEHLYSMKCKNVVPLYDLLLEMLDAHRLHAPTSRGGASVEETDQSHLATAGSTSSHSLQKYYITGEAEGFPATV
Chain of Androgen receptor (Homo sapiens) (P10275 whole entry, looked up): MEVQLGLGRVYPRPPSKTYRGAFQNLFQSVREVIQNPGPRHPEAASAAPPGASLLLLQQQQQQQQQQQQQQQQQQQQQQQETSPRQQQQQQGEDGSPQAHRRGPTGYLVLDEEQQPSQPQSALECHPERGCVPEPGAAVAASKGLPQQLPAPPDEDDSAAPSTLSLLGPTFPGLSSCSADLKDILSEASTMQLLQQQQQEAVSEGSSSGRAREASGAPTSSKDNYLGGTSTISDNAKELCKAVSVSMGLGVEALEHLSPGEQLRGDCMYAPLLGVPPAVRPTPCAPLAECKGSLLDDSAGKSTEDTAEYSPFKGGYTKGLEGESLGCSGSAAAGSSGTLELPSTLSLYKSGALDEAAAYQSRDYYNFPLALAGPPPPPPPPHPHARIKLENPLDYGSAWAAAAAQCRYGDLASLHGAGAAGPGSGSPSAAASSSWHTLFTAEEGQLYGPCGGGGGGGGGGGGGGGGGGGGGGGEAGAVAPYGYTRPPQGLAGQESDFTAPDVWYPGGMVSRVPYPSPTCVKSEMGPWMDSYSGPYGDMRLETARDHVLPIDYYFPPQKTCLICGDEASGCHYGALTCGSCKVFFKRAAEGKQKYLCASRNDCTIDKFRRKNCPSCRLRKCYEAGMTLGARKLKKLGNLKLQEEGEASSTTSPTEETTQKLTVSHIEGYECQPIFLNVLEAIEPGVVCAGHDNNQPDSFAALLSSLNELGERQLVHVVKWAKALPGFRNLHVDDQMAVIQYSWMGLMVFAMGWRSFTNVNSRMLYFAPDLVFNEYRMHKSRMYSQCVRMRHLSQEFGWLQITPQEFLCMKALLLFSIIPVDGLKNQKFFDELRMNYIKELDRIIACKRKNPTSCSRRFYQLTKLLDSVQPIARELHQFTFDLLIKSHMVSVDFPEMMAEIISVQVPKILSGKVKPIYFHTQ

Row | SMILES | Potency [1] | Potency [2] | outcome [3] | Potency [4] | Potency [5] | outcome [6] | Potency [7] | outcome [8] | outcome [9] | outcome [10] | outcome [11] | outcome [12] | Potency [13] | Potency [14] | Potency [15] | Potency [16] | outcome [17] | outcome [18] | Potency [19] | outcome [20]
1 | CCCCCCCCC(=O)OCC | inactive | inactive | inactive | inactive | inactive | inactive | inactive | inactive | inactive | inactive | inactive | inactive | inactive | inactive | inactive | inactive | inactive | inactive |  | 
2 | CCCCCC1Nc2cc(C(F)(F)F)c(S(N)(=O)=O)cc2S(=O)(=O)N1 (stereo not drawn) | inactive | inactive | inactive | inactive | inactive | inactive | inactive | inactive | inactive | inactive | inactive | inactive | inactive | inactive | inactive |  | inactive | inactive | inactive | 
3 | Cc1cccc(C(=O)O)c1[N+](=O)[O-] | inactive | inactive | inactive | inactive | inactive | inactive | inactive | inactive | inactive | inactive | inactive | inactive | inactive | inactive | inactive | inactive | inactive | inactive | inactive | 
4 | O=C1c2ccccc2-c2ccccc21 | inactive | inactive | inactive | inactive | inactive | inactive | inactive | inactive | inactive |  | inactive | inactive | inactive | inactive | inactive | inactive | inactive | inactive |  | inactive
5 | COc1cc2c(Nc3ccc(Br)cc3F)ncnc2cc1OCC1CCN(C)CC1 | inactive | inactive | inactive | inactive | inactive | inactive | inactive | inactive | inactive | inactive |  |  | inactive | inactive |  | inactive | inactive | inactive | inactive | 
6 | COc1ccc(/C=N/NC(=O)c2ccncc2)cc1OC | inactive | inactive | inactive | inactive | inactive | inactive |  |  | inactive | inactive | inactive | inactive | inactive | inactive | inactive | inactive | inactive | inactive | inactive | inactive
7 | CC1(N)CCC(C(C)(C)N)CC1 (stereo not drawn) | inactive | inactive | inactive | inactive | inactive | inactive | inactive | inactive | inactive |  | inactive | inactive |  | inactive | inactive |  | inactive | inactive |  | 
8 | O=C1OC(=O)c2ccccc21 | inactive | inactive | inactive | inactive | inactive | inactive |  | inactive | inactive | inactive | inactive | inactive | 60.8 µM (active) | inactive | inactive |  | inactive | inactive | inactive | 
9 | CC(=O)Nc1ccc(C)cc1 | inactive | inactive | inactive | inactive | inactive |  | inactive | inactive | inactive | inactive |  |  | inactive | inactive | inactive | inactive | inactive | inactive |  | 
10 | COc1ccc(N=Nc2cc(C)c(N=Nc3ccc(S(=O)(=O)O)cc3)cc2OC)cc1 | 54.5 µM (active) | inactive | inactive | inactive | inactive |  | 48.6 µM (active) | inactive | inactive |  | inactive |  | inactive |  |  | inactive | inactive | inactive | 27.3 µM (active) | 
11 | CCCCCCCCCCC | inactive | inactive | inactive | inactive | inactive | inactive | inactive |  | inactive | inactive | inactive | inactive | inactive | inactive |  |  | inactive | inactive | inactive | inactive
12 | COc1cc([N+](=O)[O-])ccc1N | 54.5 µM (active) | 54.5 µM (active) | inactive | inactive | inactive | inactive |  | inactive | inactive | inactive | inactive | inactive | inactive |  | inactive | inactive | inactive | inactive | 38.6 µM (active) | inactive
13 | CC(C)C(=O)c1ccccc1 | inactive | inactive | inactive | inactive | inactive | inactive | inactive |  | inactive | inactive | inactive | inactive | inactive | inactive | inactive | inactive | inactive | inactive | inactive | 
14 | CC(=O)c1ccc2c(c1)CCCC2 | inactive | inactive | inactive | inactive | inactive | inactive |  | inactive | inactive | inactive | inactive | inactive | inactive | inactive |  | inactive | inactive | inactive | inactive | 
15 | CCOC(=O)CC#N | inactive | inactive | inactive | inactive | inactive |  | inactive |  | inactive | inactive | inactive | inactive | inactive | inactive | inactive | inactive | inactive | inactive | inactive | 
16 | CCCOC(=O)CCCCC(=O)OCCC | inactive | inactive | inactive | inactive | inactive |  | inactive | inactive | inactive | inactive | inactive | inactive | inactive | inactive | inactive | inactive | inactive | inactive | inactive | 
